As a reminder, the AC50 is the concentration giving half of the maximal activity seen.

A short description of assay [1]: ATG_NFI_CIS: Attagene CIS-FACTORIAL HepG2 Assay for human Nuclear Factor I (NFI) (AID 2282989). The note with it: HepG2 cis-regulatory reporter, NFI response element transcription; actives raise or lower the signal. The gist of the method:
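Reporter transcription driven by endogenous transcription factors in HepG2 cells; 24 h treatment. Quantitation by labelled RT-PCR fragments on capillary electrophoresis, gain- or loss-of-signal relative to DMSO.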

The target in assay [2] is Myc proto-oncogene protein (Homo sapiens) (UniProt P01106). Kind of assay: ATG_Myc_CIS: Attagene CIS-FACTORIAL HepG2 Assay for human Myelocytomatosis (Myc) Proto-Oncogene Transcription Factor (AID 2282990). Particulars: HepG2, Attagene cis-reporter transcription factor activity; actives raise or lower the signal. The method, boiled down:
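HepG2 cells transiently transfected with multiple cis-promoter-driven reporter transcription units, so endogenous TF activity is read. After 24 h compound exposure, reporter mRNA was quantified by RT-PCR, 6-FAM labelling, HpaI digestion and capillary electrophoresis; bidirectional fit versus DMSO.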

The nature of assay [3]: ATG_NF_kB_CIS: Attagene CIS-FACTORIAL HepG2 Assay for human Nuclear Factor Kappa B (NF-kB) (AID 2282991). Particulars: HepG2 Attagene cis-factorial NF-kB reporter mRNA; actives raise or lower the signal. The method, boiled down:
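Read-out: reporter transcript levels quantified by RT-PCR plus capillary electrophoresis of 6-FAM-labelled, HpaI-cut fragments. Transfected HepG2 cells, 24 h compound exposure, endogenous NF-kB-driven cis element; gain or loss scored versus DMSO.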

Assay [4] is described as follows: ATG_NRF2_ARE_CIS: Attagene CIS-FACTORIAL HepG2 Assay for human Nuclear Factor Erythroid 2 Related Factor 2 (NFR2) response to Antioxidant Response Elements (ARE) (AID 2282992).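 For AC50: reporter mRNA level measured by RT-PCR and capillary electrophoresis fluorescence.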 Particulars: HepG2 Attagene ARE/NRF2 reporter, transcription factor activity; actives raise or lower the signal. The method, boiled down:
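Fluorescence intensity of reporter-specific cDNA fragments, separated by capillary electrophoresis, reflects mRNA induction in transfected HepG2 cells at 24 h. Activity is fitted bidirectionally, DMSO serving as baseline.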

A short description of assay [5]: ATG_Oct_MLP_CIS: Attagene CIS-FACTORIAL HepG2 Assay for human Octamer-Binding Transcription Factor (Oct) (AID 2282993). Particulars: HepG2 Attagene cis-factorial Oct reporter, mRNA; actives raise or lower the signal. The gist of the method:
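Transfected HepG2 cells, 24 h treatment. Reporter mRNA quantified by RT-PCR–capillary electrophoresis; bidirectional fitting against DMSO.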

Assay [6] has as its target Cellular tumor antigen p53 (Homo sapiens) (UniProt P04637). Briefly: ATG_p53_CIS: Attagene CIS-FACTORIAL HepG2 Assay for human p53 Transcription Factor (AID 2282994). Particulars: HepG2 p53 cis-element reporter, Attagene mRNA; actives raise or lower the signal. The method, boiled down:
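Transiently transfected HepG2 (multiple cis reporter transcription units); exposure 24 h; reporter RNA via RT-PCR, 6-FAM extension, 2 h HpaI digest at 37 C, CE detection; DMSO baseline.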

A short description of assay [7]: BSK_3C_TissueFactor: BioMAP Diversity Plus: 3C Assay for Tissue Factor Biomarker Activity (AID 2282997). Particulars: BioMAP 3C HUVEC, tissue factor biomarker readout; actives raise or lower the signal. The method, boiled down: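 After a 24 h chemical exposure of primary human umbilical vein endothelial cells, Tissue Factor levels were quantified by ELISA.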
Assay [8] can be described thus: BSK_3C_uPAR: BioMAP Diversity Plus: 3C Assay for Urokinase-type plasminogen activator receptor (uPAR) Biomarker Activity (AID 2282998). Particulars: BioMAP 3C HUVEC, uPAR biomarker ELISA; actives raise or lower the signal. The method, boiled down: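 Readout: ELISA for surface uPAR. System: human umbilical vein endothelial primary cells, 24 h after chemical exposure. Analysis: bidirectional fit, DMSO baseline.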
A general note: In an ELISA, binding on a coated surface is turned into a signal by an enzyme label.

Assay [9] can be described thus: BSK_3C_VCAM1: BioMAP Diversity Plus: 3C Assay for Vascular cell adhesion molecule 1 (VCAM1) Biomarker Activity (AID 2282999). The note with it: BioMAP 3C HUVEC, VCAM1 ELISA, cytokine-stimulated; actives raise or lower the signal. The method, boiled down:
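Vascular primary endothelium (human umbilical vein) was exposed to chemicals and assayed 24 h later. VCAM-1 levels came from ELISA, with DMSO serving as baseline for bidirectional fitting.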

A short description of assay [10]: BSK_4H_Eotaxin3: BioMAP Diversity Plus: 4H Assay for Eotaxin 3 Biomarker Activity (AID 2283000).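 For outcome: CCL26 protein level quantified by ELISA in parallel with SRB cytotoxicity check.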 Particulars: primary human endothelial cells (HUVEC); actives raise or lower the signal. The gist of the method: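 Chemicals were added to human umbilical vein endothelium cultures, and Eotaxin-3 was quantified by ELISA at 24 h. Values were derived by bidirectional fitting with DMSO serving as negative control and activity baseline.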

For assay [11], the target named is human Peroxisome Proliferator-activated Receptor alpha (PPARa), PPARA (gene 5465) (UniProt Q07869). Kind of assay: ATG_PPARa_TRANS: Attagene TRANS-FACTORIAL HepG2 Assay for human Peroxisome Proliferator-activated Receptor alpha (PPARa) (AID 2283001; active = hit-call score of the fitted dose curve at least 0.9, where 1 is the maximum). The method, boiled down:
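Cells (HepG2) are transfected with multiple reporter transcription units, exposed to chemical for 24 h, then total RNA is reverse-transcribed and amplified. Labelled products are quantified by capillary electrophoresis; induction is referenced to DMSO.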

The target of assay [12] is human Peroxisome Proliferator-activated Receptor delta (PPARd), PPARD (gene 5467) (UniProt Q03181). Kind of assay: ATG_PPARd_TRANS: Attagene TRANS-FACTORIAL HepG2 Assay for human Peroxisome Proliferator-activated Receptor delta (PPARd) (AID 2283002; active = hit-call score of the fitted dose curve at least 0.9, where 1 is the maximum). The gist of the method: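 HepG2 cells transiently transfected with multiplexed GAL4-UAS reporter units and exogenous chimeric NR-Gal4 proteins; 24 h compound exposure. Reporter mRNA measured by RT-PCR, 6-FAM labelling, HpaI digestion and capillary electrophoresis; gain of signal versus DMSO.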

Read-out in assay [13]: Intercellular Adhesion Molecule 1 (ICAM1), ICAM1 (gene 3383)
Briefly: BSK_3C_ICAM1: BioMAP Diversity Plus: 3C Assay for Intercellular Adhesion Molecule 1 (ICAM1) Biomarker Activity (AID 2283003). Particulars: primary human endothelial cells (HUVEC); actives raise or lower the signal. The gist of the method: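 ELISA readout of ICAM1 in human umbilical vein endothelial cells in the 3C system, taken 24 h post-dose. Gain or loss of signal versus DMSO was fitted in both directions, with SRB total-protein staining run in parallel.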

Assay [14] is described as follows: BSK_3C_Proliferation: Cell Proliferation Assessment in the BioMAP Diversity Plus: 3C Assay (AID 2283006).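 For AC50: potency may reflect either rise or fall in cell number versus DMSO.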 Particulars: primary human endothelial cells (HUVEC). The gist of the method:
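Proliferation as total protein: sulforhodamine B (0.1%) stain of TCA-fixed subconfluent human umbilical vein endothelial cells, absorbance 560 nm, 48 h after dosing. Activity fitted in both directions against DMSO baseline.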

The target of assay [15] is Peroxisome proliferator-activated receptor gamma (Homo sapiens) (UniProt P37231). Kind of assay: ATG_PPARg_TRANS: Attagene TRANS-FACTORIAL HepG2 Assay for human Peroxisome Proliferator-activated Receptor-gamma (PPARg) (AID 2283007; active = hit-call score of the fitted dose curve at least 0.9, where 1 is the maximum). The gist of the method: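 Read-out: reporter mRNA induction, detected by fluorescence after RT-PCR and capillary electrophoresis. Transiently transfected human HepG2 liver cells carrying a chimeric NR-Gal4 construct were dosed for 24 h; activity was fitted upward relative to DMSO.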

Assay [16] concerns the target Retinoic acid receptor alpha (Homo sapiens) (UniProt P10276). Briefly: ATG_RARa_TRANS: Attagene TRANS-FACTORIAL HepG2 Assay for human Retinoic Acid Receptor alpha (RARa) (AID 2283005; active = hit-call score of the fitted dose curve at least 0.9, where 1 is the maximum). The method, boiled down: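 HepG2 cells transiently transfected with multiple reporter units expressing chimeric RARα-GAL4 fusion, with GAL4-UAS-driven reporters. After 24 h compound exposure, reporter mRNA induction quantified by RT-PCR and capillary electrophoresis with fluorescent labeling; gain-of-signal fitted relative to DMSO control.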

For assay [17], the target named is Nuclear receptor subfamily 1 group I member 2 (Homo sapiens) (UniProt O75469). Briefly: ATG_PXR_TRANS: Attagene TRANS-FACTORIAL HepG2 Assay for human Pregnane X Receptor (PXR) (AID 2283008; active = hit-call score of the fitted dose curve at least 0.9, where 1 is the maximum). The gist of the method:
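Transient HepG2 transfectants carrying multiplexed reporter transcription units; PXR activity read through a Gal4 chimera. 24 h exposure. RT-PCR/CE fluorescence; upward curve fit referenced to DMSO.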

For assay [18], the target named is human Retinoic Acid Receptor gamma (RARg), RARG (gene 5916) (UniProt P13631). Kind of assay: ATG_RARg_TRANS: Attagene TRANS-FACTORIAL HepG2 Assay for human Retinoic Acid Receptor gamma (RARg) (AID 2283009; active = hit-call score of the fitted dose curve at least 0.9, where 1 is the maximum). The method, boiled down: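 Transactivation of exogenous RARg-Gal4 fusion measured as reporter transcript induction after 24 h in transfected HepG2 cells. RNA reverse-transcribed, amplified, fluorescently labeled and resolved by capillary electrophoresis; increase relative to DMSO.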

For assay [19], the target named is human RAR-related Orphan Receptor beta (RORb), RORB (gene 6096) (UniProt Q92753). Kind of assay: ATG_RORb_TRANS: Attagene TRANS-FACTORIAL HepG2 Assay for human RAR-related Orphan Receptor beta (RORb) (AID 2283010; active = hit-call score of the fitted dose curve at least 0.9, where 1 is the maximum). The method, boiled down: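 Read-out is reporter mRNA induction, quantified by RT-PCR with fluorescent capillary electrophoresis, 24 h post-dose in transiently transfected HepG2 expressing exogenous NR-Gal4 chimera. Activity fitted upward versus DMSO.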

Assay [20] addresses human Retinoic Acid Receptor beta (RARb), RARB (gene 5915) (UniProt P10826). Briefly: ATG_RARb_TRANS: Attagene TRANS-FACTORIAL HepG2 Assay for human Retinoic Acid Receptor beta (AID 2283004; active = hit-call score of the fitted dose curve at least 0.9, where 1 is the maximum). The gist of the method: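 Transient transfection of HepG2 with multiple reporter units → chemical dosing, 24 h → total RNA isolation → RT with oligo(dT) → reporter-specific PCR, 6-FAM primer extension, HpaI digest → capillary electrophoresis. Positive direction vs DMSO control.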

Results filed as inconclusive are left out. Calls of active or inactive are those of the source. Rule for the calls, unless noted: active = hit-call score of the fitted dose curve at least 0.9, where 1 is the maximum; inactive = score below 0.9.

Chain of Nuclear receptor subfamily 1 group I member 2 (Homo sapiens) (O75469 whole entry, looked up, the tested form may be a part): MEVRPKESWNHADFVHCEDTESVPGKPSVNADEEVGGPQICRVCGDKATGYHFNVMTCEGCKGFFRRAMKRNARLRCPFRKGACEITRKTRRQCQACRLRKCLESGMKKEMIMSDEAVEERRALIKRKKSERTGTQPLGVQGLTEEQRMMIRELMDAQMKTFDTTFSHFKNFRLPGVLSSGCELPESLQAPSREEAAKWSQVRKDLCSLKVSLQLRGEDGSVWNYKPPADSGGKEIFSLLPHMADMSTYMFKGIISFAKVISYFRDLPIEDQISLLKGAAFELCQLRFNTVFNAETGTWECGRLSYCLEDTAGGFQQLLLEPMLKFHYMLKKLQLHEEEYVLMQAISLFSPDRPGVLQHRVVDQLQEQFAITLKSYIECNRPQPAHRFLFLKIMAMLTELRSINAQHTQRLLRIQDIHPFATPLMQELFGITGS
Chain of Myc proto-oncogene protein (Homo sapiens) (P01106 whole entry, looked up): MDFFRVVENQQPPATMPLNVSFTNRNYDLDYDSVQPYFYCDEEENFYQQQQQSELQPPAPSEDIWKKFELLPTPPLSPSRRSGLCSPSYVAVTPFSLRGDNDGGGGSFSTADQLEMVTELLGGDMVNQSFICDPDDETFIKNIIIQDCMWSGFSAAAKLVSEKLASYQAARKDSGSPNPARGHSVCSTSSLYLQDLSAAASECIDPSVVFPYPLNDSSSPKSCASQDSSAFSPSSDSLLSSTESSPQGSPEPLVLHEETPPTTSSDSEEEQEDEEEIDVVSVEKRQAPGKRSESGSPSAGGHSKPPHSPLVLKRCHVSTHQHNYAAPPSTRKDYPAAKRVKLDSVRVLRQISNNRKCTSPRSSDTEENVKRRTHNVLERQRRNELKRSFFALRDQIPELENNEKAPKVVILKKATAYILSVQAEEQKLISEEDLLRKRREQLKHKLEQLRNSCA
Chain of Retinoic acid receptor alpha (Homo sapiens) (P10276 whole entry, looked up, the tested form may be a part): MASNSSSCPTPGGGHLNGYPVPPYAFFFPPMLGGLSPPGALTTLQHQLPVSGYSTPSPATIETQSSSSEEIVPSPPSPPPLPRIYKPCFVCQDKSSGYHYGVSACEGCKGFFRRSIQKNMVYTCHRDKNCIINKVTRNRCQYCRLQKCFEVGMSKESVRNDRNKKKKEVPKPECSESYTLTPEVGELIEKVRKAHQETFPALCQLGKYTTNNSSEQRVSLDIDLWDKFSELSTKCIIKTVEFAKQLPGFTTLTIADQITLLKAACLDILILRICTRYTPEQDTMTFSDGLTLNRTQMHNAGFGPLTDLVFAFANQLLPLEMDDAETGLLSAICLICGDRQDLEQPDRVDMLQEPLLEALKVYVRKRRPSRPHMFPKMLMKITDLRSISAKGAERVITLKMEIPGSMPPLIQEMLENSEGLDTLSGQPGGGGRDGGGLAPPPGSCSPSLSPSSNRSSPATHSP
Chain of Cellular tumor antigen p53 (Homo sapiens) (P04637 whole entry, looked up): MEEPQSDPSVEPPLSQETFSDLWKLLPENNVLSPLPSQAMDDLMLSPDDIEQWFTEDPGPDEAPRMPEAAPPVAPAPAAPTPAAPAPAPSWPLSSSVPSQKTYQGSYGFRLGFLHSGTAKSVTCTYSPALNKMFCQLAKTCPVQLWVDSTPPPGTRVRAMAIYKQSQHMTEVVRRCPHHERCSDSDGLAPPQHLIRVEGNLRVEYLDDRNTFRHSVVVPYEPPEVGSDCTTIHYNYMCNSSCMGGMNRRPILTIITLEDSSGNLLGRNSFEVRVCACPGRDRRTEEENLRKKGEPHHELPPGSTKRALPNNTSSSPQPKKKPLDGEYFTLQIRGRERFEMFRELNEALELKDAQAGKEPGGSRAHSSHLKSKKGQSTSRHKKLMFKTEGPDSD
Chain of human Retinoic Acid Receptor gamma (RARg), RARG (gene 5916) (P13631 whole entry, looked up, the tested form may be a part): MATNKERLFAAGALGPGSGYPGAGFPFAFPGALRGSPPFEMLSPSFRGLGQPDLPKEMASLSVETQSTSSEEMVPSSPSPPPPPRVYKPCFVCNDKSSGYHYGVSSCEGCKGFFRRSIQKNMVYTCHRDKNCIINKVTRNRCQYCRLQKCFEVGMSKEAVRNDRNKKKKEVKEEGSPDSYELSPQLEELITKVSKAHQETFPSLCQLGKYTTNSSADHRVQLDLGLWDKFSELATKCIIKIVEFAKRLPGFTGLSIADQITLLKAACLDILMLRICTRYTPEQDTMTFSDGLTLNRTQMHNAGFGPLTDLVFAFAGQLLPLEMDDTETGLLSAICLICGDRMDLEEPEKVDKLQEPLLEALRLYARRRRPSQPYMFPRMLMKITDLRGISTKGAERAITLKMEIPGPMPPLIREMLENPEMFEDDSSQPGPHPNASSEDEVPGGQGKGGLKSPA
Chain of human Peroxisome Proliferator-activated Receptor delta (PPARd), PPARD (gene 5467) (Q03181 whole entry, looked up, the tested form may be a part): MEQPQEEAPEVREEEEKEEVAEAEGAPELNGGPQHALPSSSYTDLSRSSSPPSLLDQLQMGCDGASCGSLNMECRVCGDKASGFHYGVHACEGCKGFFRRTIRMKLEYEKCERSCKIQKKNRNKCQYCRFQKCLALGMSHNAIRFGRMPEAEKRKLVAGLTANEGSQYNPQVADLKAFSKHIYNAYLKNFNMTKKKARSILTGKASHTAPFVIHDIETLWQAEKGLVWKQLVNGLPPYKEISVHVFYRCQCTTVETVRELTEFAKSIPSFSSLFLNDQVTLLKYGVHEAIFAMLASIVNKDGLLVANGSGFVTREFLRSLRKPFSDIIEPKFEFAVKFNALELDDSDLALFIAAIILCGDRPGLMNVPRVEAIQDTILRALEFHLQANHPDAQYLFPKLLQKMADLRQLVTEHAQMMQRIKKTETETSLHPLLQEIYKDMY
Chain of Peroxisome proliferator-activated receptor gamma (Homo sapiens) (P37231 whole entry, looked up, the tested form may be a part): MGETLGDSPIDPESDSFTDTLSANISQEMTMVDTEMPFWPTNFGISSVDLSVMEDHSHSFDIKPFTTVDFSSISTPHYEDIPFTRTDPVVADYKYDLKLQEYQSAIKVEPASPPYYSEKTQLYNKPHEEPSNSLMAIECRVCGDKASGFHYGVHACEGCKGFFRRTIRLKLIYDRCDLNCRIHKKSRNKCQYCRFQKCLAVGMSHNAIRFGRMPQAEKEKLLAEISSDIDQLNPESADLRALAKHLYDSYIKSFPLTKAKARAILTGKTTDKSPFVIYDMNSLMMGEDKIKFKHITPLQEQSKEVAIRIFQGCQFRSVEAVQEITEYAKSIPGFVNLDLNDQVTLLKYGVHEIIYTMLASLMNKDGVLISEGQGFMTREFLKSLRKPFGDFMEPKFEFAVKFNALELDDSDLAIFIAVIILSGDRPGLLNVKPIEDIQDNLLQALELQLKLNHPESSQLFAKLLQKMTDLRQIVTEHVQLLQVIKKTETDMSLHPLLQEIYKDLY
Chain of human Peroxisome Proliferator-activated Receptor alpha (PPARa), PPARA (gene 5465) (Q07869 whole entry, looked up): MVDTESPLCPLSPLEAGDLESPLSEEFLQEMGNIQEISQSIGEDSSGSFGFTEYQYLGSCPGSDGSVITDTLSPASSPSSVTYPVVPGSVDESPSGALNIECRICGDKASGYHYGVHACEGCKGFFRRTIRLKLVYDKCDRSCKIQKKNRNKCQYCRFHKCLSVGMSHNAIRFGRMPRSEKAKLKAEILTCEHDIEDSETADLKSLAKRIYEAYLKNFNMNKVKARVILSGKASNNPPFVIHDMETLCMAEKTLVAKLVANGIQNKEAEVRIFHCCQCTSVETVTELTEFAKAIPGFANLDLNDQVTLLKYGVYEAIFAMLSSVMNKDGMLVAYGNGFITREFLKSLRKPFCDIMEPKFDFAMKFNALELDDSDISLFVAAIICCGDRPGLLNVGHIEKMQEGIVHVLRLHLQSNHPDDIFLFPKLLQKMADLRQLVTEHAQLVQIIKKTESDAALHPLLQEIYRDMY
Chain of human RAR-related Orphan Receptor beta (RORb), RORB (gene 6096) (Q92753 whole entry, looked up, the tested form may be a part): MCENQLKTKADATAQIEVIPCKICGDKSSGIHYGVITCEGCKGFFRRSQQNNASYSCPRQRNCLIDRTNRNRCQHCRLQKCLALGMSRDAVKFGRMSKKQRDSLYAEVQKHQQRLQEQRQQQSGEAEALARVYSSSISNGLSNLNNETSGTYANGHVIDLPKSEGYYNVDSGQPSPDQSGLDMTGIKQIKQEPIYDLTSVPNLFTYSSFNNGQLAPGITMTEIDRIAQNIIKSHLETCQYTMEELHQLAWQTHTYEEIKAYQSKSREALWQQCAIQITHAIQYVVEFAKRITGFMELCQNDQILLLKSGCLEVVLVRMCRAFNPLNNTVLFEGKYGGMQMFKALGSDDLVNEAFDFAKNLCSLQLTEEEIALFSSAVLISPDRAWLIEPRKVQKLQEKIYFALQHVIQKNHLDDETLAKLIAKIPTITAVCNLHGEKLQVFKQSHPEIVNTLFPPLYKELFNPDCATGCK
Chain of human Retinoic Acid Receptor beta (RARb), RARB (gene 5915) (P10826 whole entry, looked up): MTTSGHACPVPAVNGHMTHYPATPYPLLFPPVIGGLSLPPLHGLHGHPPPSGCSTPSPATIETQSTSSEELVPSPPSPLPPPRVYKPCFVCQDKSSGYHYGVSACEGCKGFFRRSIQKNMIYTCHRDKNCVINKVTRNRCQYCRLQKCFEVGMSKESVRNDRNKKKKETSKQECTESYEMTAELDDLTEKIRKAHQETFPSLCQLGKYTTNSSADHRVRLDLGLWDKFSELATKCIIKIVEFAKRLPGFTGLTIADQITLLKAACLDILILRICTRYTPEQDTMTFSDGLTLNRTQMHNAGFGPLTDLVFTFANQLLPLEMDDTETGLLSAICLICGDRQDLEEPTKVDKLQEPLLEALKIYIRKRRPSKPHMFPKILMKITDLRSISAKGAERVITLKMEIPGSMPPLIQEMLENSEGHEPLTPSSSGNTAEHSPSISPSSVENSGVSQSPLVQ

With `O=S(=O)(C(Cl)(Cl)Cl)C(Cl)(Cl)Cl`, the concentration at half-maximal activity (AC50) is 17.9 µM (active) in assay [1]; 11.1 µM (active) in [2]; 15.6 µM (active) in assay [3]; 2.87 µM (active) in assay [4]; 16.4 µM (active) in assay [5]; 15.1 µM (active) in [6]. Moreover, the AC50 was 1.11 µM (active) in [7]; 1.24 µM (active) in assay [8]; 2.08 µM (active) in [9]; 1.47 µM (active) in assay [10]; 2.9 µM (active) in assay [13]; 200 nM (active) in assay [14]. Besides, the result in assay [11], in [12] and in assay [15] was inactive.

With `CCOP(=O)(OCC)SCCSCC`, the outcome in assay [1], in assay [2], in assay [3], in [4], in assay [5] and in assay [6] was inactive. Moreover, the result in assay [7], in assay [8], in [9], in [10], in assay [13] and in assay [16] was inactive. For the same compound, the outcome in [14], in assay [15], in assay [17], in assay [18] and in assay [19] was inactive.

`C[CH2][Hg][S]c1ccccc1C(=O)O`: the AC50 is 1.58 µM (active) in [1], 0.3 µM (active) in [4], 2.87 µM (active) in [5] and 3.71 µM (active) in assay [15]. The result in [2], in assay [3], in assay [6], in [11], in assay [12] and in assay [20] was inactive. For the same compound, the compound was classed as inactive in assay [16], in assay [17], in [18] and in assay [19].

`C=CCCl`: the call in assay [1], in [2], in [3], in assay [4], in assay [5] and in assay [6] was inactive. For the same compound, the compound was called inactive in [11], in assay [12], in assay [16], in assay [15], in assay [17] and in [18].
